Shown is part of a subset that was picked to be rich in hits.
IL1B secr inh: inflammasome signaling inhibition, IL-1 beta readout; 4.7% of 360,000 active; activity change, % at 57.5 µM; THP-1 LPS/ATP IL-1B secretion, AlphaLISA, 16 h; active compounds read low; AID 743279; in the data active = activity change below about -50%; inconclusive = mostly about -30% to -49%
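THP-1 cells pretreated 1 hr with compounds (up to 57.5 uM final), then stimulated with LPS (250 ng/mL final) plus ATP (1.25 mM final); secreted IL-1B measured by AlphaLISA after 16 hr, decreased signal indicating inhibition.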
12-LOX inh: ALOX12 (human) lipoxygenase inhibition; purified 12hLO, xylenol orange hydroperoxide absorbance; Potency, µM (series often up to 108 µM), hits mostly inhibitors; 1.1% of 580,000 active; AID 1671190; P18054
Target sequence (P18054 whole entry, looked up): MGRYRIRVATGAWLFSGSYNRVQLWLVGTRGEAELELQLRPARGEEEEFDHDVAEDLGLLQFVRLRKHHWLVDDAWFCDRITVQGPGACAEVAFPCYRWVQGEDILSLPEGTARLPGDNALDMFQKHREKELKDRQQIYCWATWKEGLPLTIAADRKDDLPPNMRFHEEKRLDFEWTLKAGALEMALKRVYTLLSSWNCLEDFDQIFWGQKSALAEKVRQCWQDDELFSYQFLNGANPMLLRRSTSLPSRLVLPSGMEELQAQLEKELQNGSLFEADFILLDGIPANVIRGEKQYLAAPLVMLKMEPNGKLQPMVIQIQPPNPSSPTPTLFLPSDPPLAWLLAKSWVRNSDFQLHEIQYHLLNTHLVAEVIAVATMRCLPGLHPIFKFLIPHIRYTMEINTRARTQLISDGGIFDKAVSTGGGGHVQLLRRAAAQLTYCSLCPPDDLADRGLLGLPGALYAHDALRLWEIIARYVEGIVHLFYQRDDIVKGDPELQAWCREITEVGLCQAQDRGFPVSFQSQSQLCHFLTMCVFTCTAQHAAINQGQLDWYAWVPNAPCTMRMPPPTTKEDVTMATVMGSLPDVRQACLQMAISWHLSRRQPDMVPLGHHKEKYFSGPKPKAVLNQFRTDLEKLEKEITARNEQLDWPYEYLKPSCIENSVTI
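Purified human 12hLO (150 nM final) in 25 mM Hepes, 0.01% Triton X-100, pH 7.0 was preincubated 15 min at room temperature with compound. Then 40 uM arachidonic acid was added, 30 min. Hydroperoxide was read by Fe-XO absorbance ratio 573/405 nm.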
TDP1 cell noCPT: qHTS for Inhibitors of human tyrosyl-DNA phosphodiesterase 1 (TDP1): qHTS in cells in absence of CPT | DT40 Tdp1-/- hTDP1 cells, no CPT, ATP luminescence, 48 h | Potency, µM (highest dose often 46.2 µM), usual class: inhibitors | 15% of 420,000 active; also: nearly all actives have a fitted effect of over 55% in size
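DT40 Tdp1-/-;hTDP1 cells, no CPT (DMSO vehicle only), 400 cells/well; compounds pin-transferred; ≥48 hr, 37 °C; CellTiter-Glo 30 min RT dark, luminescence read.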
HT1080-NT tox: kills 2HG-producing HT-1080-NT fibrosarcoma cells; HT-1080-NT fibrosarcoma viability, CellTiter-Glo ATP luminescence, 48 h; Potency, µM (top dose mostly 46.1 µM), usual class: cytotoxic; 1.6% of 360,000 active; AID 686970;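 also: NT is the 2HG producing partner of a matched IDH1 knockdown line; nearly all actives have a fitted effect of over 55% in size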
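Compounds were tested in concentration-response format on HT-1080-NT cells for 48 hours at 37 degrees C. Cell viability came from CellTiter-Glo luminescence; curves were classified by r2, response magnitude and activity.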
HT1080 IDH1KD tx: toxicity to HT-1080 IDH1 knockdown cells (counter line) | Potency, µM (doses to about 46.1 µM), usual class: cytotoxic | AID 686971 | HT-1080 IDH1 knockdown viability, ATP luminescence, 48 h | 2% of 360,000 active
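HT-1080-IDH1KD cells (IDH1 knocked down), 750/well in RPMI with 5% FBS, treated with compound 48 h at 37 degrees C. Viability by CellTiter-Glo luminescence, normalised to DMSO and no-cell wells; concentration-response curves classed.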
TDP1 cell CPT: growth inhibition of DT40 Tdp1-/-;hTDP1 cells with camptothecin (screen for TDP1 inhibitors) | chicken DT40 Tdp1-/-;hTDP1 cells + 20 nM CPT, ATP luminescence, 48 h | Potency, µM (top dose mostly 46.2 µM), actives largely listed as inhibitors | 12% of 420,000 active; also: nearly all actives have a fitted effect of over 55% in size
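Chicken DT40 Tdp1-/- cells complemented with human TDP1, 400 cells/well, exposed to compounds plus 20 nM camptothecin for at least 48 h at 37 C; viability read as ATP content by CellTiter-Glo luminescence.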
Large screens that a line does not name were inactive. Unless noted, calls follow the shape of the dose curve; as a rule, active = well fitted curve in the direction sought with a large enough effect; inconclusive = small, poorly fitted or top-dose-only effect, or another doubt; inactive = no such curve, though single readings can be large; an effect the other way counts as inactive or inconclusive.

O=C(C1CC(=O)N(c2cccc(C(F)(F)F)c2)C1)N1CCNCC1 (stereo unspecified)	none (no result: IL1B secr inh, TDP1 cell noCPT, HT1080-NT tox, HT1080 IDH1KD tx, TDP1 cell CPT)
CCCc1noc(-c2ccn3c(CNC(=O)c4c(F)cccc4F)nnc3c2)n1	none (no result: IL1B secr inh, TDP1 cell noCPT, HT1080-NT tox, HT1080 IDH1KD tx, TDP1 cell CPT)
CC(C)c1nc2nccc(-c3ccccc3)n2n1	none (no result: IL1B secr inh, TDP1 cell noCPT, HT1080-NT tox, HT1080 IDH1KD tx, TDP1 cell CPT)
COc1ccccc1-c1noc(CCC(=O)Nc2ccccc2Cl)n1	12-LOX inh inconclusive
CCc1noc(-c2ccn3c(CNC(=O)c4ccccc4Cl)nnc3c2)n1	none (no result: IL1B secr inh, TDP1 cell noCPT, HT1080-NT tox, HT1080 IDH1KD tx, TDP1 cell CPT)
Cc1ccc(-n2nc3c(N4CCCC(C(=O)NCc5ccc(Cl)cc5)C4)nnc(C)c3c2C)cc1 (stereo unspecified)	TDP1 cell noCPT 18µM, TDP1 cell CPT 9.2µM (no result: IL1B secr inh, HT1080-NT tox, HT1080 IDH1KD tx)
COc1cc(OC)cc(C(=O)Nc2ccc(Nc3ccccc3)cc2)c1	TDP1 cell noCPT inconclusive, TDP1 cell CPT 21µM
COc1ccc(CNC(=O)C(c2ccccc2F)N(C(=O)c2csnn2)C2CC2)cc1 (stereo unspecified)	TDP1 cell noCPT inconclusive, TDP1 cell CPT 21µM
CCOCCCNc1nc2cc(OC)c(OC)cc2c2nc(-c3ccccc3)nn12	TDP1 cell noCPT 6.51µM, TDP1 cell CPT 10.3µM (no result: IL1B secr inh, HT1080-NT tox, HT1080 IDH1KD tx)
C/C(CC(=O)Nc1ccc([N+](=O)[O-])cc1)=N\NC(=O)c1ccccc1O	none
CC(C)CC(O)C(=O)N1CCC(n2nccc2NC(=O)c2ccccc2)CC1 (stereo unspecified)	none (no result: IL1B secr inh, TDP1 cell noCPT, HT1080-NT tox, HT1080 IDH1KD tx, TDP1 cell CPT)
O=C(CCNS(=O)(=O)c1ccc(OC(F)(F)F)cc1)Nc1cccc(S(=O)(=O)N2CCCC2)c1	TDP1 cell noCPT inconclusive, TDP1 cell CPT 18µM
Cc1ccc(Nc2nc(N)nc(CC#N)n2)cc1	HT1080-NT tox 13µM, HT1080 IDH1KD tx 7.1µM
Clc1ccccc1-c1nnc2sc(CCc3ccccc3)nn12	12-LOX inh inconclusive, TDP1 cell noCPT inconclusive, TDP1 cell CPT inconclusive
O=C(O)C1CCN(c2nc(-c3ccccc3)c3cc(Br)ccc3n2)CC1	TDP1 cell noCPT inconclusive
Cc1cc(Br)ccc1NC(=O)CCSc1ccccc1	none
COc1ccccc1NS(=O)(=O)c1cccc(C(=O)N/N=C/c2ccc3c(c2)OCCO3)c1	none
CCc1nc2ccc(C(=O)NCCOc3ccc(OC)cc3)cn2c1N(C)Cc1ccc(OC)cc1	TDP1 cell noCPT 21µM, HT1080-NT tox inconclusive, TDP1 cell CPT inconclusive
C/C(=N\NC(=S)NC(C)C)c1ccccc1OC(F)F	TDP1 cell noCPT 3.3µM, TDP1 cell CPT 2.9µM
CCOC(=O)c1[nH]cc(-c2ccccc2)c1N1CCOCC1	12-LOX inh inconclusive, TDP1 cell noCPT 29µM, TDP1 cell CPT 16µM
NS(=O)(=O)c1ccc(CCNC(=O)CN2CCN(c3ccc(F)cc3)CC2)cc1	TDP1 cell noCPT inconclusive, TDP1 cell CPT inconclusive
CCOC(=O)C1=C[C@@H](CC)N(S(=O)(=O)c2ccc(C)cc2)[C@H]1c1cccs1	TDP1 cell noCPT 16µM, HT1080-NT tox inconclusive, HT1080 IDH1KD tx inconclusive, TDP1 cell CPT 15µM
CN(C)Cc1c(C(=O)N/N=C/c2cccc(OCc3c(F)cccc3Cl)c2)nnn1-c1nonc1N	TDP1 cell noCPT 7.3µM, TDP1 cell CPT 9.2µM
CNCc1ccc(-c2ccc(Br)cc2)o1	12-LOX inh 28µM (no result: IL1B secr inh, TDP1 cell noCPT, HT1080-NT tox, HT1080 IDH1KD tx, TDP1 cell CPT)
COc1ccc(N2CCN(C(=O)c3ccccc3F)CC2)c([N+](=O)[O-])c1	IL1B secr inh inconclusive, TDP1 cell noCPT inconclusive, TDP1 cell CPT inconclusive
C=C(C)c1cccc(C(C)(C)NC(=O)N2CCCC(C(N)=O)C2)c1 (stereo unspecified)	none
CCn1c(SCC(=O)NCc2ccc(C)cc2)nnc1-c1cccs1	none (no result: IL1B secr inh, TDP1 cell noCPT, HT1080-NT tox, HT1080 IDH1KD tx, TDP1 cell CPT)
Cc1cc(NCCCn2ccnc2)n2nc(C)c(-c3ccc(Cl)cc3)c2n1	IL1B secr inh -60.3, TDP1 cell noCPT 14.6µM, HT1080 IDH1KD tx 11.2µM, TDP1 cell CPT 16.4µM
Cc1ccc(Nc2nc(N)nc(CCl)n2)cc1	TDP1 cell noCPT inconclusive, HT1080-NT tox 2.3µM, HT1080 IDH1KD tx 8.2µM, TDP1 cell CPT 16µM (no result: IL1B secr inh)
COc1ccc(OCC(O)CN(C)C)c(CN2CCC(c3ccncn3)CC2)c1 (stereo unspecified)	none (no result: IL1B secr inh, TDP1 cell noCPT, HT1080-NT tox, HT1080 IDH1KD tx, TDP1 cell CPT)

High-throughput results deposited in PubChem by National Center for Advancing Translational Sciences (NCATS).
